The record followed here is PubChem BioAssay (NCATS).

Structures are written as SMILES. Records with an inconclusive call do not appear. The source made the active and inactive calls. Unless noted, calls follow the shape of the dose curve; as a rule, active = well fitted curve in the direction sought with a large enough effect; inconclusive = small, poorly fitted or top-dose-only effect, or another doubt; inactive = no such curve, though single readings can be large; an effect the other way counts as inactive or inconclusive. Bounds are passed on as bounds.

The target of assay [1] is Cytochrome P450 2D6 (Homo sapiens) (UniProt P10635). In words: qHTS Assay for Inhibitors and Substrates of Cytochrome P450 2D6 (AID 891).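 Also: luciferin methyl ether substrate demethylated by CYP2D6 with NADPH regeneration; % is scaled to controls: 0 for no effect and ±100 for the full control effect; nearly all actives have a fitted effect of over 60% in size.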 In outline:
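Luminescent read-out of luciferin formed by 5 nM human CYP2D6 demethylating 30 uM Luciferin-ME EGE (Km level) over 60 min at room temperature after NADPH regeneration addition. Data normalized to full inhibition by 1.43 uM quinidine.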
For orientation: Quantitative high-throughput screening tests each substance at several concentrations.

The target in assay [2] is Lysosomal acid glucosylceramidase (Homo sapiens) (UniProt P04062). In words: Glucocerebrosidase-p2 (AID 348; in the data active = potency below about 10 µM; also: potency is read from the fitted curve at half-maximal effect). The conditions noted are these: purified GBA, blue fluorogenic substrate, 40 min. In outline: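 Normal human glucocerebrosidase (0.2 nM) with blue fluorogenic substrate (80 uM final) in citrate/phosphate pH 5.9 with 10mM sodium taurocholate, 0.01% tween-20; 40 min RT, NaOH/glycine stop; fluorescence Ex 365/Em 440; AC50 from a titration from 0.6 nM upwards.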

A short description of assay [3]: Cell Proliferation Assay against the TMD8 Cell Line (AID 651645).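 Also: cells exposed to compound for 48 h before reading.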 As to conditions: TMD8 DLBCL cell line proliferation/viability; at 46.1 µM (top of the series). In short, it runs like this: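 TMD8 cells, 500/well in RPMI with 5% FBS, dosed immediately and grown 48 h at 37 C, 5% CO2. CellTiter-Glo luminescence normalised to DMSO 100% and 9.2 uM bortezomib (final) 0%.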

Assay [4] concerns the target Calcium and integrin-binding protein 1 (Homo sapiens) (UniProt Q99828). In words: Confirmatory qHTS for Identification of Calcium Integrin Binding Protein 1 (CIB1) Competitor (AID 1508617). Also: potency is read from the fitted curve at half-maximal effect; nearly all actives have a fitted effect of over 65% in size. The conditions noted are these: CIB1 binding competition assay, biochemical qHTS. In short, it runs like this:
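Binding competition between test compounds and fluorescent alphaIIb peptide for 1 uM CIB1-GST is monitored by FP at 480/540 nm. Final compound range is up to 114 uM; unlabeled peptide serves as reference competitor.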

For assay [5], the target named is Chromobox protein homolog 1 (Homo sapiens) (UniProt P83916). In words: qHTS Validation Assay for Inhibitors of HP1-beta Chromodomain Interactions with Methylated Histone Tails (AID 488953).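 Also: loss of AlphaScreen luminescence from HP1-beta binding biotinylated H3K9me3 peptide; % is scaled to controls: 0 for no effect and ±100 for the full control effect; nearly all actives have a fitted effect of over 50% in size.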 In outline:
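AlphaScreen proximity readout: streptavidin donor and Ni-chelate acceptor beads, 10 ug/mL final, 30 min dark, RT. Complex of 50 nM HP1-beta and 50 nM b-H3(1-18)K9me3 formed 30 min, then compound-treated 30 min; PBS pH 7.4/0.01% Tween-20.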

The target in assay [6] is Methanococcus maripaludis chaperonin (MmCpn) (UniProt Q6LX38). In words: High-Throughput Screening for Modulators of Cytosolic Chaperonin Activity: MmCpn Primary Screen (AID 488978).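 Also: 50 nM MmCpn enzyme hydrolysing 30 µM ATP at 37 °C; 0% is about no effect.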 In outline:
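MmCpn at 50 nM final was preincubated 5 min at RT with compound. ATP was then added at 30 uM final for 10 min at 37 C. ADP formed was detected by Transcreener HTRF (665/590 nm).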

The target of assay [7] is D(1A) dopamine receptor (Homo sapiens) (UniProt P21728). In words: HTS Assay for Allosteric Agonists of the Human D1 Dopamine Receptor: Primary Screen for Agonists (AID 488981). Also: 0% is about no effect. In short, it runs like this:
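Calcium flux in an inducible, force-coupled HEK293 Trex D1 line (overnight at 30 C): agonist mode is the 180 s kinetic read after compound; potentiator mode is the following 180 s read after dopamine at EC20.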

Assay [8] shares this target. In words: HTS Assay for Allosteric Agonists of the Human D1 Dopamine Receptor: Primary Screen for Antagonists (AID 488983).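 Also: calcium flux response to an EC80 dopamine challenge measured with no-wash dye; % is scaled to controls: 0 for no effect and ±100 for the full control effect; nearly all actives have a fitted effect of over 65% in size.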 In short, it runs like this: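 Calcium flux readout, no-wash dye, inducible HEK293 T-REx D1 line (force-coupled). Compound added after 10 s baseline, 180 s kinetic read; then dopamine at EC80, further 180 s read.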
Assay [9] is described as follows: Validation screen for small molecules that induce genotoxicity in human embryonic kidney (HEK293T) cells expressing luciferase-tagged ELG1 (AID 493106). Also: 0% is about no effect. In short, it runs like this: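 qHTS format; 2,000 HEK293T ELG1-luc cells/well; 23 nL compound via pin tool; 16 hr, 37 °C/5% CO2; ONE-Glo, 30 min RT; luminescence read.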
Assay [10] addresses ATPase family AAA domain-containing protein 5 (Homo sapiens) (UniProt Q96QE3). In words: Validation screen for small molecules that inhibit ELG1-dependent DNA repair in human embryonic kidney (HEK293T) cells expressing luciferase-tagged ELG1 (AID 493107).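 Also: cells co-treated with the DNA-damaging agent 5-fluorouridine alongside compound; % is scaled to controls: 0 for no effect and ±100 for the full control effect; inhibitors lower the ELG1-luciferase luminescence signal; nearly all actives have a fitted effect of over 70% in size.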 In outline:
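ELG1-luciferase HEK293T reporter; 5-fluorouridine + compound/DMSO, 16 hr, 37 °C, 5% CO2; ONE-Glo 30 min RT; luminescence read, qHTS format.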

A short description of assay [11]: qHTS for Inhibitors of Cell Surface uPA Generation: Validation Assay (AID 493164).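 Also: RAW 264.7 macrophage cells exposed to compound for 18 h; 0% is about no effect.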 In short, it runs like this:
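Compounds are titrated over seven points (2.45 nM–38.3 uM final) onto pre-plated RAW 264.7 cells and incubated for 18 h. Retained intracellular ATP, measured with ATP-Lite, indicates blocked lethal factor entry.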

Assay [12] deals with Peptidyl-prolyl cis-trans isomerase NIMA-interacting 1 (Homo sapiens) (UniProt Q13526). In words: qHTS Validation Assay to Find Inhibitors of Pin1 (AID 504536; active = well fitted inhibition curve with a large enough effect in the polarisation, with a control signal flat, not every such curve was filed as active; the % refers to the polarisation;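 also: 0% = full Pin1 enzyme wells and -100% = no-enzyme wells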). In outline: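 Fluorescence polarization competition: compounds (titration) displace HiFluor-488-labeled Pin1-1b peptide from Pin1 (0.3 uM final) in pH 7.5 HEPES buffer with DTT, 10 min at room temperature; %Activity normalized to no-enzyme wells, curves fitted.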
Peptidyl-prolyl cis-trans isomerase NIMA-interacting 1 (Homo sapiens), sequence (Q13526 whole entry, looked up): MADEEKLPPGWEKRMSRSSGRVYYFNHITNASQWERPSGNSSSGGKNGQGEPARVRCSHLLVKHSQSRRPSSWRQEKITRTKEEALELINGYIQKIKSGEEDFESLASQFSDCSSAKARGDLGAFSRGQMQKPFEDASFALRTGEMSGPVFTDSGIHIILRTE

In assay [13] the target is Phosphoglycerate kinase, glycosomal (Trypanosoma brucei brucei) (UniProt P07378). In words: qHTS Validation Assay to Find Inhibitors of Phosphoglycerate Kinase (AID 504547).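 Also: control wells lack PGK and mark full inhibition.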 In short, it runs like this:
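Luminescence end-point (Kinase-Glo Plus, 10 min) after a 60 min room-temperature coupled reaction. GAPDH at 100nM final supplies 1,3-BPG to PGK. Buffer: 100mM TEA pH 7.6, 5mM MgCl2, 0.01% Tween-20. Wells lacking PGK served as controls.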

Assay [14] has as its target phosphoglycerate mutase (Leishmania major) (UniProt Q4Q090). In words: qHTS Validation Assay to Find Inhibitors of Phosphoglycerate Mutase (AID 504548).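 Also: end-point luminescence from Kinase-GloPlus after the PGAM reaction; % is scaled to controls: 0 for no effect and ±100 for the full control effect.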 In outline:
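Inhibition of L. major PGAM was assessed by Kinase-GloPlus luminescence following a 45-minute room-temperature reaction with enzyme at 1.25nM final.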

Assay [15] in a line: Inducers of the Endoplasmic Reticulum Stress Response (ERSR) in human glioma: Validation (AID 504836). Also: 0% is about no effect. In short, it runs like this: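 ERSR induction read as luciferase luminescence (Bright-Glo, 10 min at room temperature) in stably transfected human U87-MG glioma cells exposed to compounds for 16 h, using GRP78 as sensor.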
Assay [16] is described as follows: qHTS for Inhibitors of ATXN expression: Validation of Cytotoxic Assay (AID 588349). Also: % is scaled to controls: 0 for no effect and ±100 for the full control effect. In outline:
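Cytotoxicity counter-screen: HEK293 cells exposed to compound titrations, 72 hr, 37 degrees C. Read-out is intracellular ATP (CellTiter Glo luminescence) as a viability measure.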

Assay [17] is described as follows: qHTS for Inhibitors of ATXN expression: Validation (AID 588378). Also: % is scaled to controls: 0 for no effect and ±100 for the full control effect; nearly all actives have a fitted effect of over 75% in size. In outline:
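HEK293 cells carrying ATXN2-firefly luciferase reporter, treated with compound 24 h at 37 °C. Viability read first by CellTiter-Fluor (405/525 nm), then reporter expression by Bright-Glo luminescence; controls were a known ATXN2 expression inhibitor and a luciferase inhibitor.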

For assay [18], the target named is Glucagon-like peptide 1 receptor (Homo sapiens) (UniProt P43220). In words: qHTS of GLP-1 Receptor Agonists: LOPAC Validation (AID 624148).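 Also: luminescence from a luciferase reporter switched on by cAMP; 0% is about no effect; higher luminescence signal means agonism.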 In short, it runs like this:
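Agonism scored as increased luciferase luminescence driven by cAMP in HEK293 clones carrying GLP-1R. Cells settled 12 hours, received compound for 4-6 hr at 37 deg C, 5% CO2, and were read after 12 min detection reagent at RT.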

Assay [19] can be described thus: qHTS of Nrf2 Activators: LOPAC Validation (AID 624149). Also: 0% is about no effect. In outline:
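AREc32_Fluc cells, 1000/well, OPTI-MEM + 5% FBS, o/n 37 deg C 5% CO2; compound pin-transfer, 24 hr 37 deg C; Steady-Glo 30 min RT, luminescence read.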

Assay [20] can be described thus: HTS Assay for Allosteric Antagonists of the Human D2 Dopamine Receptor: Hit Validation in HTRF (AID 624455). Also: % is scaled to controls: 0 for no effect and ±100 for the full control effect. In outline: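 HTRF read-out; cells stably expressing D1 receptor; hits scored for inhibition of D1-mediated response. Primary screen: calcium flux, force-coupled inducible Hek293 Trex D2 line, antagonism vs EC80 dopamine.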
For orientation: Time-resolved FRET reads energy transfer from a long-lived donor to a nearby acceptor.

D(1A) dopamine receptor (Homo sapiens), sequence (P21728 whole entry, looked up): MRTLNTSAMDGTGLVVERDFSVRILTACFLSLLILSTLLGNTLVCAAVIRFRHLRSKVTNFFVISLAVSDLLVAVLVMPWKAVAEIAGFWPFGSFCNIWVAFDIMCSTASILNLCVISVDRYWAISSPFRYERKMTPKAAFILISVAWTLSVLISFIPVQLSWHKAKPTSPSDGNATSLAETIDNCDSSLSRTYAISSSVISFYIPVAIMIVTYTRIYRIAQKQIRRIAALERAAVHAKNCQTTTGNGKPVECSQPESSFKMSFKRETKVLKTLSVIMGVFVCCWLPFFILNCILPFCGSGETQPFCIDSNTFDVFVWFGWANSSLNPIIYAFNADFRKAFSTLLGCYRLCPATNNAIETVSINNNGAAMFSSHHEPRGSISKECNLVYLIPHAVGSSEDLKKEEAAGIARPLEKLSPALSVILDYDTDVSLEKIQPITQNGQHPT
Glucagon-like peptide 1 receptor (Homo sapiens), sequence (P43220 whole entry, looked up): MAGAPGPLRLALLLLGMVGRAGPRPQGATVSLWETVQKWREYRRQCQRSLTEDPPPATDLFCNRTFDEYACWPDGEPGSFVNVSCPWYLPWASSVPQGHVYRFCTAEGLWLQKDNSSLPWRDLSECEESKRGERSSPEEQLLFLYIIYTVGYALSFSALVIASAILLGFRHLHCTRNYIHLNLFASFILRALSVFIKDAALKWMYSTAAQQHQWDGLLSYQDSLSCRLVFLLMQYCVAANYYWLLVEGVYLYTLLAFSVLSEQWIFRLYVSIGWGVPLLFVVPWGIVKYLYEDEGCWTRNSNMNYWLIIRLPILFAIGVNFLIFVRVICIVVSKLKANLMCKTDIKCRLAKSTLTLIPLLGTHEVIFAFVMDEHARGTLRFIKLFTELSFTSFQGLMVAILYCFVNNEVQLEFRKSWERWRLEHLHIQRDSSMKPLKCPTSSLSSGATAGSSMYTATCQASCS
Chromobox protein homolog 1 (Homo sapiens), sequence (P83916 whole entry, looked up): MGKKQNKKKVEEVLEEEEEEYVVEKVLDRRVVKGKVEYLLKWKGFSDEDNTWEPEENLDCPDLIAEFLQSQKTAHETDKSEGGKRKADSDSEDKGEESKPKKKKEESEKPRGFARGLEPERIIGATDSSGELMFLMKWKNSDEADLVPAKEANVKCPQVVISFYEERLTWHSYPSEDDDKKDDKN
phosphoglycerate mutase (Leishmania major), sequence (Q4Q090 1-553): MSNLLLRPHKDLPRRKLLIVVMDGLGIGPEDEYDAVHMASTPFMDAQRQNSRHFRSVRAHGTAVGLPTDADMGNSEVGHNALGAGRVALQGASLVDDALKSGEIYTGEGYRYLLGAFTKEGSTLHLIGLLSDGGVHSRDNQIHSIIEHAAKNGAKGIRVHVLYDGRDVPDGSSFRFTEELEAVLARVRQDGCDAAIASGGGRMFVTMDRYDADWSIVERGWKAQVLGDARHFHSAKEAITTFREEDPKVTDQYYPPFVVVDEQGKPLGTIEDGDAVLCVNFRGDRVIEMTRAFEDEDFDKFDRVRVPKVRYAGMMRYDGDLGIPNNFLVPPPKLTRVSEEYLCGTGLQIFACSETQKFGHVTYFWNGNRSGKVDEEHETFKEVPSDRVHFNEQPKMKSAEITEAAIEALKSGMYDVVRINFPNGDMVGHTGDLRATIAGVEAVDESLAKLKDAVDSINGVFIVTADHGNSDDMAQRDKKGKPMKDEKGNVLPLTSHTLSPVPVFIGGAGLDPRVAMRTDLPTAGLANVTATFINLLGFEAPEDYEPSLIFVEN
Phosphoglycerate kinase, glycosomal (Trypanosoma brucei brucei), sequence (P07378 whole entry, looked up): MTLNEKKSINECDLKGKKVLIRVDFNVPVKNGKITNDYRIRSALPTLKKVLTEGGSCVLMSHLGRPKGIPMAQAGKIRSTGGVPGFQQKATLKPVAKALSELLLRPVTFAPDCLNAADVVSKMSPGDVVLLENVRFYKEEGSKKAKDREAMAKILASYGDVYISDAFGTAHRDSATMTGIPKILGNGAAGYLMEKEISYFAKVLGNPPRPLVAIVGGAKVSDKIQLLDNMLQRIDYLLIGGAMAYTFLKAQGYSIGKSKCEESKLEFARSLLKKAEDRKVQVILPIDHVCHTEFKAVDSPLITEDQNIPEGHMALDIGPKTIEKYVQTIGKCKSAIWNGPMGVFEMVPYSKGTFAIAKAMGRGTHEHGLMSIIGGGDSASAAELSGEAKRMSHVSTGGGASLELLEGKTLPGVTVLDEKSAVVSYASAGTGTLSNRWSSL
ATPase family AAA domain-containing protein 5 (Homo sapiens), sequence (Q96QE3 whole entry, looked up, the tested form may be a part): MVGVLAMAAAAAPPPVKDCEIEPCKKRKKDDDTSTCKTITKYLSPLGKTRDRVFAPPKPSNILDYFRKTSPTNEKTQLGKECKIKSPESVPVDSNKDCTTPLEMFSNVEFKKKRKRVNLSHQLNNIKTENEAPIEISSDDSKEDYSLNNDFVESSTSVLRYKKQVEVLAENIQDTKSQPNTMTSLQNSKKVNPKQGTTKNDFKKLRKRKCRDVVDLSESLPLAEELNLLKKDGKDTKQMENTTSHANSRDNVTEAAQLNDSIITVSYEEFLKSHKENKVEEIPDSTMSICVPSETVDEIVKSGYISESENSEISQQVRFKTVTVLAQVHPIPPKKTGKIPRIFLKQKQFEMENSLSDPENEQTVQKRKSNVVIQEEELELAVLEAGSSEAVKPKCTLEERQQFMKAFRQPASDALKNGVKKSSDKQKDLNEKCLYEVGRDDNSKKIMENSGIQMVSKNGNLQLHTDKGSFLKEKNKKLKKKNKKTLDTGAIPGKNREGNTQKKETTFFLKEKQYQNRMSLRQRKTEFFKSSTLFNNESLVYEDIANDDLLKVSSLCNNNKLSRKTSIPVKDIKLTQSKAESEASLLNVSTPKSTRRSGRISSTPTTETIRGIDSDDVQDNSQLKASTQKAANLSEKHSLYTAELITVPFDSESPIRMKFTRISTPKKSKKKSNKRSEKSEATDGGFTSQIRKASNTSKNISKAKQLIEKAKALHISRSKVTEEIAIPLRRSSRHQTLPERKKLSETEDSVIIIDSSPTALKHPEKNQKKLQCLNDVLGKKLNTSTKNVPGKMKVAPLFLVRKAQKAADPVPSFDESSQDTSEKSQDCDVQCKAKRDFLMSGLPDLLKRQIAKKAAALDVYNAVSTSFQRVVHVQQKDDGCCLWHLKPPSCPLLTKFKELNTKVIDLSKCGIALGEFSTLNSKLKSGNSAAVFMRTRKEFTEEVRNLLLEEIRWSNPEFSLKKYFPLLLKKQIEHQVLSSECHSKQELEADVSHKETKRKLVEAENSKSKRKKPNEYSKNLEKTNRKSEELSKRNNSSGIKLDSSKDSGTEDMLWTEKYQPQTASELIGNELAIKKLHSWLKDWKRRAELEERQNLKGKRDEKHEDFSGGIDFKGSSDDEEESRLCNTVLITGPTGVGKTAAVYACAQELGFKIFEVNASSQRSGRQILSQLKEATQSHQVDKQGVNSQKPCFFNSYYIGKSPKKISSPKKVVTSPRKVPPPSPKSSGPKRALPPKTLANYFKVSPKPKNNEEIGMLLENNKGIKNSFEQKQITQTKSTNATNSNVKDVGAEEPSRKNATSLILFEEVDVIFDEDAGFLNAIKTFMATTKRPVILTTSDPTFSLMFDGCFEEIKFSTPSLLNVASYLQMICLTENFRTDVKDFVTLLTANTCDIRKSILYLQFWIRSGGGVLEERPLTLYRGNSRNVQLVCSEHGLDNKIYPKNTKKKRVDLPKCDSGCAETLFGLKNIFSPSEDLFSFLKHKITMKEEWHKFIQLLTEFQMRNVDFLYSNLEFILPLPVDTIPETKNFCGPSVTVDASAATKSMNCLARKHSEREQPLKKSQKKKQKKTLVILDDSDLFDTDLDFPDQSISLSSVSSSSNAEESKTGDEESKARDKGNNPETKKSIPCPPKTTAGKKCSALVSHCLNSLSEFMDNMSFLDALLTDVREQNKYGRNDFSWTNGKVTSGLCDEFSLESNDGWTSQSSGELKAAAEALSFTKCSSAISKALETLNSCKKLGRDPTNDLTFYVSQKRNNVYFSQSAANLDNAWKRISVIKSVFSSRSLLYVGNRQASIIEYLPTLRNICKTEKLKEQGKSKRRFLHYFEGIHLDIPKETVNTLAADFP
Methanococcus maripaludis chaperonin (MmCpn), sequence (Q6LX38 1-543): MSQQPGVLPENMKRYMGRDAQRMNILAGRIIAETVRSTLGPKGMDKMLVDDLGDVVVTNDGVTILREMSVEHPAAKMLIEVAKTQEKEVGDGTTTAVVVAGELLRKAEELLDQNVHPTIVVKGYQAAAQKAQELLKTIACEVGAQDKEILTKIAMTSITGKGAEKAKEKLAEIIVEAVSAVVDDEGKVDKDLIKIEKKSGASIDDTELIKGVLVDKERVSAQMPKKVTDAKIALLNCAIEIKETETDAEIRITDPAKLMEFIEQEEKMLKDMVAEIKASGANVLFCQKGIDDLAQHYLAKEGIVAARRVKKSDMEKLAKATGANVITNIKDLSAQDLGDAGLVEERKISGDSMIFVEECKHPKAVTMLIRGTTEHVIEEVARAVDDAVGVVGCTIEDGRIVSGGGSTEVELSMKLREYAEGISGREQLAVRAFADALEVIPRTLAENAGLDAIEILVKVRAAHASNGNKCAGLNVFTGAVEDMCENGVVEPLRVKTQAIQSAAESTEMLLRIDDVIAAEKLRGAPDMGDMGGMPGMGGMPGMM
Calcium and integrin-binding protein 1 (Homo sapiens), sequence (Q99828 whole entry, looked up): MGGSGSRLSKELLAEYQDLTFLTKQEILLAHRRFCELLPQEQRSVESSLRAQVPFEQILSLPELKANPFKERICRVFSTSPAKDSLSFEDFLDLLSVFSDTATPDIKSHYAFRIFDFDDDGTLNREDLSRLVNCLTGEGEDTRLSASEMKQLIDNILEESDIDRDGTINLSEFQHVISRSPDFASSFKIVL

For `CN(C)[C@@H]1C(=O)C(C(N)=O)=C(O)[C@]2(O)C(=O)C3=C(O)c4c(O)cccc4[C@@](C)(O)[C@@H]3C[C@@H]12`, in [1], the Potency result is “inactive”.

With `CC(C)(O)/C=C\C(=O)[C@](C)(O)[C@H]1[C@H](O)C[C@]2(C)[C@@H]3CC=C4[C@@H](C=C(O)C(=O)C4(C)C)[C@]3(C)C(=O)C[C@@]12C`, the Potency in [2] is > 11.4 µM (inactive).

Turning to `COC(=O)[C@]12CCC(C)(C)C[C@H]1[C@H]1C(=O)C=C3[C@@]4(C)C=C(C#N)C(=O)C(C)(C)[C@@H]4CC[C@@]3(C)[C@]1(C)CC2`, the viability (% of control) in assay [3] came to 0.135%. For the same compound, the Potency in assay [4] was 10 µM (active).

For the compound `CC12CCC3C(CCC4=C(O)C(=O)CCC43C)C1CCC2=O` (stereo unspecified), the Potency result in assay [5] and in assay [10] was “inactive” throughout. In addition, the result in assay [6], in [7], in [8], in assay [9], in assay [11] and in assay [12] was inactive. The result in assay [13], in [14], in assay [15], in assay [16], in [17] and in [18] was inactive. The outcome in [19] and in [20] was inactive.

For the compound `C[C@H]1C2Cc3ccc(O)cc3[C@]1(C)CCN2CC1CC1`, the Potency entry in assay [5] and in assay [10] was “inactive” throughout. The call in assay [6], in assay [7], in assay [8], in assay [9], in assay [11] and in assay [12] was inactive. The result in [13], in assay [14], in assay [15], in assay [16], in [17] and in [18] was inactive. Also, the call in [19] and in [20] was inactive.
